According to PubChem BioAssay (NCATS):
Inconclusive results are not listed. Active and inactive are the calls of the source. The call rests on the fitted dose curve; in most records, active means well fitted inhibition curve with a large enough effect; inconclusive means small, poorly fitted or top-dose-only effect; inactive means flat fitted curve, though single readings scatter.

Legend:
[1] = system: TAB113; assay: qHTS profiling for inhibitors of Plasmodium falciparum proliferation (AID 504749); further: potency means the concentration at half of the fitted maximal effect; settings: P. falciparum in erythrocytes, SYBR Green DNA, 72 h; series mostly up to 28.7 µM
In short: (§1)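 SYBR Green fluorescence (ex 485 nm, em 535 nm) reports parasite DNA after 72 h compound exposure of infected red cells at 0.3% parasitemia, 2.5% hematocrit; signal normalized to 0.29 uM artemisinin and vehicle wells.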

[2] = system: TAB165; assay: as above; settings: P. falciparum in erythrocytes, SYBR Green DNA, 72 h; series mostly up to 28.7 µM
In short: as §1

[3] = system: CRL-7250; assay: Cytotoxic Profiling of Annotated Libraries Using Quantitative High-Throughput Screening (AID 1296008); settings: Five cell lines viability, CellTiter-Glo ATP luminescence, 48-72 h; max response: stronger effect = lower value; further: potency means the concentration at half of the fitted maximal effect; on max response: on the % scale 0 is the no-effect control and ±100 the full control effect
In short: (§2)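 Cells exposed to compounds for 48 or 72 hr at 37 degrees Celsius. Viability read as ATP-coupled luminescence with CellTiter-Glo after 10 min at room temperature.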

[4] = system: HaCat; assay: as above; settings: Five cell lines viability, CellTiter-Glo ATP luminescence, 48-72 h; max response: stronger effect = lower value
In short: as §2

[5] = system: KB-3-1; assay: as above; settings: Five cell lines viability, CellTiter-Glo ATP luminescence, 48-72 h; max response: stronger effect = lower value
In short: as §2

[6] = system: NIH3T3; assay: as above; settings: Five cell lines viability, CellTiter-Glo ATP luminescence, 48-72 h; max response: stronger effect = lower value
In short: as §2

[7] = system: HACAT; assay: qHTS assay to identify novel small-molecules to repurpose for Merkel cell carcinoma treatment (AID 1296009); settings: MCC and control cell lines, CellTiter-Glo viability, 72 h; at 44.8 µM (top of the series) unless noted
In short: (§3)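 CellTiter-Glo luminescence after 72 hr compound exposure at 37 degree celsius gave cell viability. Libraries NPC and MIPE were run as 8- and 11-point dose responses; RLUs normalized to DMSO (negative) and no-cell (cytotoxicity) controls.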

[8] = system: W2; assay: qHTS profiling for inhibitors of Plasmodium falciparum proliferation (AID 504749); further: potency means the concentration at half of the fitted maximal effect; settings: P. falciparum in erythrocytes, SYBR Green DNA, 72 h; series mostly up to 28.7 µM
In short: as §1

[9] = system: HEK293; assay: Cytotoxic Profiling of Annotated Libraries Using Quantitative High-Throughput Screening (AID 1296008); settings: Five cell lines viability, CellTiter-Glo ATP luminescence, 48-72 h; max response: stronger effect = lower value; further: potency means the concentration at half of the fitted maximal effect; on max response: on the % scale 0 is the no-effect control and ±100 the full control effect
In short: as §2

[10] = system: HEK293T; assay: qHTS assay to identify novel small-molecules to repurpose for Merkel cell carcinoma treatment (AID 1296009); settings: MCC and control cell lines, CellTiter-Glo viability, 72 h; at 44.8 µM (top of the series) unless noted
In short: as §3
Further: nearly all actives have a fitted effect of over 60% in size.

CC(C)=CCOc1ccc(/C=C/C(=O)c2ccc(OCC=C(C)C)cc2OCC(=O)O)cc1
inactive: Potency [1] | Potency [2] | max response [3] -15.2% | outcome [4] | max response [5] 1.11% | outcome [6] | outcome [7]

Cc1cc(CC(=O)O)c(C)n1-c1ccc(Cl)cc1
active: Potency [2] 14.1 µM | Potency [8] 8.49 µM
inactive: outcome [3] | outcome [4] | max response [5] -2.45% | outcome [6] | outcome [7]

O=C(NC1CCN(CCc2c[nH]c3ccccc23)CC1)c1ccccc1
inactive: Potency [1] | Potency [2] | max response [3] -5.92% | outcome [4] | max response [5] -0.418% | max response [6] -2.1% | outcome [7]

C[N+]1(C)CCC(=C(c2ccccc2)c2ccccc2)CC1
inactive: Potency [1] | Potency [8] | max response [3] -1% | outcome [4] | max response [5] 3.66% | max response [6] -1.38% | outcome [7]

CC(=O)O[C@]1(C(C)=O)CC[C@H]2[C@@H]3C=C(C)C4=CC(=O)CC[C@]4(C)[C@H]3CC[C@@]21C
inactive: max response [3] -4.16% | max response [4] -4.96% | max response [5] 11.8% | max response [6] 0.169%

CCCCCCCCCCCCCCC[C@H](O)[C@@H](N)CO
inactive: max response [3] -2.05% | max response [4] -24.2% | max response [5] -4.68% | max response [6] -9.49%

COc1cc(C)nc(-n2nc(C)cc2OC)n1
inactive: Potency [1] | Potency [2] | Potency [8] | max response [3] -9.05% | max response [9] -7.38% | outcome [6]

C[C@@H](O)[C@H]1C(=O)N2C(C(=O)O)=C(S[C@@H]3CN[C@H](CNS(N)(=O)=O)C3)[C@H](C)[C@H]12
inactive: Potency [1] | Potency [2] | Potency [8] | max response [3] -1.21% | outcome [4] | max response [5] 7.85% | max response [6] 3.07% | outcome [7]

COc1ccc(C(=O)c2ccccc2)c(O)c1
inactive: max response [3] -4.19% | outcome [9] | max response [6] 2.73% | outcome [10]
active: Potency [8] 13.5 µM

CCCCCN=C(N)N/N=C/c1c[nH]c2ccc(OC)cc12
active: Potency [1] 10 µM | Potency [2] 3.55 µM | Potency [8] 1.51 µM | Potency [3] 18.8 µM | Potency [9] 8.41 µM

C[C@H]1[C@H]2CC[C@H]3[C@@H]4CC=C5C[C@@H](N(C)C)CC[C@]5(C)[C@H]4CC[C@]23CN1C
inactive: max response [3] -17.6% | outcome [4] | max response [5] 3.38% | max response [6] 0.439% | outcome [7]

CO[C@H]1C=CO[C@@]2(C)Oc3c(C)c(O)c4c(O)c(c(/C=N/N5CCN(C)CC5)c(O)c4c3C2=O)NC(=O)/C(C)=C\C=C[C@H](C)[C@H](O)[C@@H](C)[C@@H](O)[C@@H](C)[C@H](OC(C)=O)[C@@H]1C
inactive: max response [3] 1.9% | max response [4] -21.6% | max response [5] -19.7% | max response [6] -0.808%

CCCN(CCc1cccs1)[C@H]1CCc2c(O)cccc2C1
active: Potency [1] 4.47 µM | Potency [2] 4.47 µM | Potency [8] 1.35 µM
inactive: max response [3] -5.8% | outcome [4] | max response [5] 5.8% | outcome [6] | outcome [7]

CCN[C@@H]1C[C@H](N)[C@@H](OC2OC(CN)=CCC2N)[C@H](O)[C@H]1O[C@H]1OC[C@](C)(O)[C@H](NC)[C@H]1O (stereo partly drawn)
inactive: max response [3] 0.244% | outcome [9] | max response [6] -0.0944% | outcome [10] inactive [at 0.588 µM]

O=C(Nc1ccccc1)OCC(CN1CCCCC1)OC(=O)Nc1ccccc1 (stereo not drawn)
inactive: max response [3] -24% | outcome [4] | max response [5] -1.56% | max response [6] -10.2% | outcome [7]

O=C(CN1CCN(Cc2ccc3c(c2)OCO3)CC1)N1c2ccccc2Sc2ccccc21
inactive: max response [3] -6.96% | outcome [4] | max response [5] 6.91% | outcome [6] | outcome [7]
active: Potency [2] 10 µM | Potency [8] 6.01 µM

COc1cc(C(=O)NCc2ccc(OCCN(C)C)cc2)cc(OC)c1OC
inactive: Potency [1] | Potency [2] | Potency [8] | max response [3] -8.61% | max response [4] 4.17% | max response [5] -11.1% | max response [6] -0.23%

c1ccc(-c2nc[nH]c2-c2ccccc2)cc1
inactive: Potency [1] | Potency [2] | Potency [8] | max response [3] -18.7% | max response [4] -29.5% | max response [5] 23.6% | max response [6] -7.14%

CCc1ccc(C(=O)C(C)CN2CCCCC2)cc1 (stereo not drawn)
inactive: Potency [1] | Potency [2] | max response [9] -19.7% | outcome [4] | max response [5] -1.02% | max response [6] -2.26% | outcome [7]

CN1CCN(c2cc3c(cc2F)c(=O)c(C(=O)O)cn3-c2ccc(F)cc2)CC1
active: Potency [8] 12 µM
inactive: Potency [1] | Potency [2] | max response [3] -1.2% | max response [4] 2% | max response [5] -5.32% | max response [6] -2.14%

COc1ccc(-c2cc(C(F)F)nn2-c2ccc(S(N)(=O)=O)cc2)cc1F
inactive: Potency [1] | Potency [2] | Potency [8] | max response [3] 2.74% | max response [4] -0.189% | max response [6] 1.89%

CCN1/C(=C/C=C/c2sc3ccccc3[n+]2CC)Sc2ccccc21
active: Potency [1] 0.141 µM | Potency [2] 0.141 µM | Potency [8] 0.0953 µM | Potency [3] 0.13 µM | Potency [4] 2.91 µM | Potency [6] 1.84 µM
